# Measurements taken from PubChem BioAssay AID2537 (National Center for Advancing Translational Sciences (NCATS), 2010).
# Results filed as inconclusive are left out. A call without a number means that no potency is given here. Active and inactive are the calls of the source. Calls come from the whole dose curve; as a rule, active = well fitted inhibition curve with a large enough effect; inconclusive = small, poorly fitted or top-dose-only effect; inactive = no such curve, though single readings can be large or run the other way.
# Biological target: Polyunsaturated fatty acid lipoxygenase ALOX15B (Homo sapiens) (UniProt O15296)
# Sequence (O15296 whole entry, looked up): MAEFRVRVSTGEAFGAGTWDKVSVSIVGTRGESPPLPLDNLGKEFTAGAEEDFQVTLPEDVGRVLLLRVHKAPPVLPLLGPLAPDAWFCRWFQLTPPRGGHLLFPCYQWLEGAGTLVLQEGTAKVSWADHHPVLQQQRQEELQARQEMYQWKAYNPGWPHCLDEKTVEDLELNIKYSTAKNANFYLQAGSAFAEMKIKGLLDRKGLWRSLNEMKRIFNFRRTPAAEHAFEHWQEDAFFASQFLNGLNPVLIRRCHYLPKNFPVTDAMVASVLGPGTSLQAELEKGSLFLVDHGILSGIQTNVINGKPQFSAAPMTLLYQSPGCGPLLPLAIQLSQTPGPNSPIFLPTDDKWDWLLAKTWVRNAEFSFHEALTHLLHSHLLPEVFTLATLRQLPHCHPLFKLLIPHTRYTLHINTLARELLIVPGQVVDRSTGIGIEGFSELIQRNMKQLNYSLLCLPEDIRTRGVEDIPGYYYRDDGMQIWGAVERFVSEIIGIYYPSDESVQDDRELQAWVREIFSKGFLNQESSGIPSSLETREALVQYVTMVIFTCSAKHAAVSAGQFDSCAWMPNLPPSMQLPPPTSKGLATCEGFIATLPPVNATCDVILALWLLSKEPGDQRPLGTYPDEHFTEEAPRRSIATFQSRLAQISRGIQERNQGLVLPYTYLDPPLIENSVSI
# Assay: Confirmation qHTS Assay for Inhibitors of 15-hLO-2 (15-human lipoxygenase 2)
# Conditions: purified 15hLO-2, xylenol orange hydroperoxide absorbance; series mostly up to 57.1 µM
# Protocol: Human lipoxygenase 15hLO-2 is a member of the closely related lipoxygenase family of enzymes which catalyze the site-specific oxidation of arachidonic acid to various hormone precursor molecules and as such is a candidate for drug development in a variety of disease areas, such as cancer and inflammation. Inhibition of 15hLO-2 activity was screened by utilizing arachidonic acid as a substrate. The extent of hydroperoxide product formation was measured by a secondary chromogenic reaction in which xylenol orange (XO, Sigma-Aldrich, cat. number 39,818-7) reacts with the ferric ions produced from the reaction between the hydroperoxide and ferrous ions. The Fe(III)-XO complex is characterized with red-shifted absorbance at 560 nm. A purified preparation of human 15hLO-2 was supplied by Professor Ted Holman, University of California, Santa Cruz. NIH Molecular Libraries Screening Centers Network [MLSCN] NIH Chemical Genomics Center [NCGC] MLSCN Grant: MH081283-01A1 PI Name: Holman, T.R., University of California, Santa Cruz
# Assay Protocol: Buffer: 25 mM Hepes pH 7.5, 0.01% Triton X-100. Reagents/Controls: Buffer in columns 3 and 4 as negative control (no enzyme). Substrate solution: 45 uM arachidonic acid (Sigma-Aldrich, St. Louis, MO) final concentration dispensed throughout the plate. Enzyme: 50 nM 15hLO-2 final concentration in columns 1, 2, 5-48. Column 1 is neutral (100% activity). Column 2 contained pin-transferred titration of NDGA (nordihidroguaiaretic acid, Sigma-Aldrich, N 5023, top concentration 10 mM in DMSO, then 1:2 dilution in duplicate). (Dilution factor: 23 nL into 4 uL.) Chromogenic detection reagent (divalent iron/xylenol orange, Fe-XO): 200 uM xylenol orange plus 300 uM ferrous ammonium sulfate prepared freshly in 50 mM sulfuric acid. Assay Steps: Three uL of enzyme were dispensed to 1536-well Greiner black clear bottom plates. Compounds and controls (23 nL) were transferred via Kalypsys PinTool. The plates were incubated for 15 min at room temperature, and then 1 uL of substrate solution was added to start the reaction. After room temperature incubation for 90 minutes, 4 uL of Fe-XO solution was added to each well followed by a short spin (1000 rpm, 15 sec) and the plates were then incubated for 30 min. The absorbance at 405 and 573 nm were measured using ViewLux (Perkin-Elmer) High-throughput CCD imager and absorbance protocol settings. The 573-to-405 absorbance ratio was used to compute reaction progress.
row,SMILES,Potency
1,Clc1ccc(NNc2ccnc3cc(Cl)ccc23)cc1,inactive
2,CCCC(=O)NC(c1ccco1)c1cc(Cl)c2cccnc2c1O (configuration not stated),inactive
3,COc1cccc(-c2nc(NC3CCNCC3)c3ccccc3n2)c1,inactive
4,COc1ccccc1-n1c(SCC(=O)Nc2ccc(C)cc2)nc(O)cc1=O,inactive
5,Cc1cccc(NC(=O)CSC(N)=O)c1C,inactive
6,O=C(Nc1nnc(-c2ccco2)s1)C1CCCCC1,1 µM (active)
7,O=C(Nc1nnc(-c2ccccc2)o1)c1ccc(Cl)cc1,inactive
8,O=C(Cc1cc(=O)[nH][nH]1)N/N=C/C=C/c1ccccc1,inactive
9,Oc1ccc2ccccc2c1CNc1cnc2ccccc2c1,inactive
10,N=c1c(C(=O)NC2CCCC2)cc2c(=O)n3ccccc3nc2n1C1CCCC1,inactive
11,COc1cccc(-c2nccc(NCc3ccccc3OC)n2)c1,inactive
12,COc1ccc(C(C[N+](=O)[O-])c2c(-c3ccccc3)cc3ccccn23)c(OC)c1 (configuration not stated),inactive
